Bioassay records (PubChem)
Mito fusion yeast: qHTS Assay for Small Molecule Inhibitors of Mitochondrial Division or Activators of Mitochondrial Fusion; S. cerevisiae fusion-defective mutant growth rescue, CellTiterGlo 48 h; Potency, µM (top dose mostly 46.1 µM), without a hit: top-dose growth rescue (activation), actives largely listed as activators; 320,000 tested, 0.23% active; also: % of control where 0% means no effect; nearly all actives have a fitted effect of over 45% in size
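Temperature-sensitive fusion-defective S. cerevisiae (e.g. fzo1-1, mgm1-5) were grown with compound in YPEG medium (3% ethanol, 3% glycerol) for 48 hours at 37C. Growth rescue was measured as viability by CellTiterGlo luminescence after 10 minutes at ambient.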
TDP43 rescue: qHTS of TDP-43 Inhibitors; TDP-43 expressing yeast growth rescue, BacTiter-Glo, 24 h; 410,000 tested, 1.8% active; Potency, µM (series often up to 46.1 µM), inactives show at the highest dose growth rescue (activation), most hits filed as activators; also: % of control where 0% means no effect; nearly all actives have a fitted effect of over 50% in size
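Growth rescue of TDP-43-toxic yeast measured as ATP luminescence (BacTiter-Glo). Cells grown to mid-log in raffinose, induced in galactose at OD600=0.02, exposed to compound 24 hr at 30 deg C.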
aSyn yeast inh: qHTS of alpha-syn Inhibitors. 370,000 tested, 0.14% active. Potency, µM (top dose mostly 46.1 µM), without a hit: top-dose growth rescue (activation), most hits filed as activators. Yeast expressing alpha-synuclein, growth rescue, BacTiter-Glo, 24 h. AID 652106, 2013; also: % of control where 0% means no effect; nearly all actives have a fitted effect of over 65% in size
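Galactose-induced alpha-syn yeast (OD600=0.02, raffinose-pregrown) + pinned cpd, 24 hr, 30 deg C; growth by BacTiter-Glo luminescence. Growth restoration scores as activation.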
FUS yeast rescue: qHTS for Suppressors of FUS Proteinopathy: Primary screen using FUS-linked yeast assay. S. cerevisiae FUS-expressing, growth rescue, OD600, 24 h. Potency, µM (highest dose often 76.6 µM), actives largely listed as activators. 390,000 tested, 0.24% active. AID 1347120, 2019;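 also: plate controls were DMSO vehicle for no effect and reference control for full effect; nearly all actives have a fitted effect of over 55% in size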
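Yeast expressing FUS under galactose induction, OD 0.005 in 2% galactose medium; compounds in a dilution series, 24 h at 30C. Growth rescue by absorbance at 600 nm; CP55940 positive control, DMSO negative.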
Abeta rescue: qHTS for compounds that reverse cellular toxicity of Amyloid beta (A-beta) peptide in yeast: Primary Screen; yeast expressing A-beta42, growth rescue, OD600, 48 h; response scale: 0% DMSO, 100% iron-clioquinol control; Potency, µM (highest dose often 46.1 µM), most hits filed as activators; 410,000 tested, 0.063% active; also: nearly all actives have a fitted effect of over 55% in size
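Yeast growth medium received pinned compounds, then yeast cells expressing toxic A-beta were added; plates incubated at 30 C for 48 hr. Growth read as absorbance at 600 nm, normalized to DMSO and equimolar FeCl3 plus clioquinol controls.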
* hit, by the source's call; i = inactive; ? = inconclusive; . = no result shown; ! = repeats disagree; [ ] = remark or other dose. This is a sample that favours compounds with a hit; in the whole collection about 2.2% have one here. Calls follow the shape of the dose curve; as a rule, active = well fitted curve in the direction sought with a large enough effect; inconclusive = small, poorly fitted or top-dose-only effect, or another doubt; inactive = no such curve, though single readings can be large; an effect the other way counts as inactive or inconclusive. Potency is read from the fitted curve at half-maximal effect.

SMILES	Mito fusion yeast	TDP43 rescue	aSyn yeast inh	FUS yeast rescue	Abeta rescue
Cc1cccc(C)c1NC(=O)C(C1CC1)n1c(=O)c(-c2ccccc2)nc2ccccc21 (stereo not given)	.	12.6µM*	?	i	i
Cc1ccc(N(CC(=O)N2CCN(c3cc(C)ccc3C)CC2)S(=O)(=O)c2c(C)nn(C)c2C)cc1	.	35.5µM*	.	?	i
CC1CCCC(NC(=O)c2cccc(S(=O)(=O)NCc3ccccc3)c2)C1C (stereo not given)	28.6%	35.5µM*	6.7%	i	i
CC1CCCC(C)N1CC(O)Cn1c2ccccc2c2ccccc21 (stereo not given)	2.8%	11.2µM*	5.7%	i	i
Cc1cccc(-n2cnc3cc(C(=O)N4CCc5ccccc54)ccc32)c1	7.2%	12.6µM*	24.4%	.	i
COCCCNc1ncnc2c1c(-c1ccccc1)cn2-c1ccc(C)c(Cl)c1	.	?	.	i	i
Cc1ccc(NC(=O)CC(=O)Nc2ccc(C)cc2C)c(C)c1	5.6%	4.8%	8.2%	i	i
Cc1ccc(NC(=S)NCc2ccc(Cl)cc2)c(OC(F)F)c1	-9.9%	?	3.7%	i	i
COc1cccc(CN2CCC2(C)C(=O)Nc2cnc3ccccc3c2)c1F (stereo not given)	.	19.1%	0.2%	i	i
O=[N+]([O-])c1nn(-c2ccc(Cl)cc2)n(O)c1=NCc1cccnc1	?	12.6µM*	1.1%	.	i
Cc1ccc(NC(=O)c2c(C)nn(-c3ccccc3)c2Cl)cc1	3.1%	12.6µM*	0.7%	i	i
CCOc1ccc(NC(=O)c2ccc3c(SCC(=O)O)c4c(nc3c2)CCC4)cc1	.	-3.0%	.	i	i
CC(=O)Nc1cc(C(F)(F)F)ccc1OCCOc1ccccc1	.	12.6µM*	-3.1%	i	i
Cc1cc(C(=O)C(=O)Nc2nncs2)c(C)n1-c1ccc(Cl)cc1	.	11.2µM*	.	i	i
CC1CCC(Nc2ncnc3onc(-c4ccc(F)cc4)c23)CC1 (stereo not given)	.	?	.	i	i
CCc1cccc(NC(=O)CCc2c(C)nc3c(-c4ccccc4)c(C)nn3c2C)c1	.	14.1%	.	i	i
COc1ccc(CCNC(=O)CCc2c(C)nc3cc(-c4ccccc4OC)nn3c2C)c(OC)c1	.	17.8µM*	.	?	i
O=C(CCCc1ccccc1)Nc1nccs1	.	11.2µM*	8.3%	i	i
Cc1ccc(S(=O)(=O)Nc2cccc(-c3ccc(N4CCCCCC4)nn3)c2)cc1C	0.0%	-2.6%	-0.1%	22.4µM*	.
Cc1ccc(Cn2c(Cc3ccccc3)nc3ccccc32)cc1	-6.1%	-6.1%	-13.0%	i	i
Cc1ccc(F)cc1-c1nc(NCC2CC2)nc2ccsc12	.	20µM*	-1.7%	i	i
CC(=O)c1cccc(NC(=S)N2CCC(Cc3ccccc3)CC2)c1	?	?	9.5%	i	?
COc1cccc(Nc2ccccc2C(=O)O)c1	11.9%	11.1%	1.2%	i	i
Cc1cc(C)cc(NC(=O)CCCn2c3ccccc3c(=O)c3ccccc32)c1	.	?	.	i	i
CC(=O)Nc1cc(C(F)(F)F)ccc1Oc1cccc(Br)c1	0.4%	11.2µM*	1.5%	i	i
SMILES	Mito fusion yeast	TDP43 rescue	aSyn yeast inh	FUS yeast rescue	Abeta rescue
COC(=O)[C@@]12C[C@@H](CC(=O)N3CCOCC3)C(=O)N(Cc3ccccc3)C1=CCC(C)(C)C2	.	0.0%	1.5%	i	i
CCOC(=O)N1CCC(NC(=O)c2ccc3c(c2)N(Cc2cccc(C)c2)C(=O)c2ccccc2S3(=O)=O)CC1	.	-4.3%	.	?	i
COC(=O)/C(=C1/Oc2cc(C)oc(=O)c2S1)C(F)(F)F	13.0%	8.91µM*	1.3%	.	i
O=c1c2ccc([N+](=O)[O-])cc2ncn1CCOc1ccc(Cl)cc1	3.2%	25.1µM*	7.1%	i	i
CCOC(=O)C1CCN(C(c2cc3c(C)ccc(C)c3[nH]c2=O)c2nnnn2C2CCCCC2)CC1 (stereo not given)	3.4%	-37.8%	9.8%	i	i
Cc1cccc(Cn2cc(COC(=O)NCCc3c[nH]c4ccccc34)nn2)c1	.	.	.	i	.
Cc1ccc(NC(=O)COc2ccc3oc4c(c3c2)CCCC4)c(C)c1	.	9.9%	?	i	i
Nc1nc(CN2CCCCCC2)nc(Nc2ccccc2)n1	2.9%	0.1%	-0.1%	i	i
O=C(N/N=C/C=C/c1ccco1)c1ccccc1Cl	-7.7%	-6.6%[1.82 µM]	9.3%	39.8µM*	i
CN(C)CCSc1nnc2sc3ccccc3n12	0.8%	8.9%	0.8%	i	i
Cn1nc(-c2ccc(F)cc2)nc2c(=O)n(C)c(=O)nc1-2	.	.	-84.4%	.	.
Cc1ccc2onc(CC(=O)N3CCN(c4cccc(Cl)c4)CC3)c2c1	.	20µM*	.	?	i
COC(=O)C1=CC(C(=O)c2cccs2)=NN(c2ccc(OC)cc2)C1C(=O)OC (stereo not given)	17.8µM*	-4.6%	5.3%	i	i
CCNC1=C(Cl)C(=O)c2ccccc2C1=O	-19.5%	12.6µM*	3.3%	i	i
N#CC1=C(N)N(c2ccccc2Sc2ccccc2)C(=O)C1	-0.2%	-1.1%	1.0%	28.2µM*	i
CCC1CCCCN1C(=O)CSc1n[nH]c(-c2ccccc2)n1 (stereo not given)	.	-5.2%	.	i	i
Cc1cc(C)n(CCOc2ccc(Br)cc2)n1	-11.3%	?	11.4%	?	i
